# PubChem BioAssay (NCATS)
# Records with an inconclusive call do not appear. Entries that show only a call come without a potency. The source made the active and inactive calls. Unless noted, calls come from the whole dose curve; as a rule, active = well fitted curve in the direction sought with a large enough effect; inconclusive = small, poorly fitted or top-dose-only effect, or another doubt; inactive = no such curve, though single readings can be large; an effect the other way counts as inactive or inconclusive.
# Key:
# [1] = molecular target: Aldehyde dehydrogenase, mitochondrial (Homo sapiens) (UniProt P05091); test: qHTS for Inhibitors of the Aldehyde Dehydrogenase Family (ALDH2) Confirmatory screens (AID 2061303; active = well fitted inhibition curve with a large enough effect; title and protocol of this record describe different tests; note: nearly all actives have a fitted effect of over 45% in size; note: potency is the fitted concentration of half-maximal effect)
# [2] = molecular target: Retinaldehyde dehydrogenase 3 (Homo sapiens) (UniProt P47895); test: qHTS for Inhibitors of the Aldehyde Dehydrogenase Family (ALDH1A3) Confirmatory screens (AID 2061311); note: nearly all actives have a fitted effect of over 60% in size; note: potency is the fitted concentration of half-maximal effect
# [3] = molecular target: Retinal dehydrogenase 2 (Homo sapiens) (UniProt O94788); test: qHTS for Inhibitors of the Aldehyde Dehydrogenase Family (ALDH1A2) Confirmation screens (AID 2061314); note: nearly all actives have a fitted effect of over 65% in size; note: potency is the fitted concentration of half-maximal effect
# [4] = molecular target: Aldehyde dehydrogenase 1A1 (Homo sapiens) (UniProt P00352); test: qHTS for Inhibitors of the Aldehyde Dehydrogenase Family (ALDH1A1) Confirmatory screens (AID 2061316); note: nearly all actives have a fitted effect of over 65% in size; note: potency is the fitted concentration of half-maximal effect
# [5] = molecular target: Aldehyde dehydrogenase, mitochondrial (Homo sapiens) (UniProt P05091); test: qHTS for Inhibitors of the Aldehyde Dehydrogenase Family (ALDH2) Primary screen (AID 2061308); note: nearly all actives have a fitted effect of over 55% in size
# [6] = molecular target: Retinaldehyde dehydrogenase 3 (Homo sapiens) (UniProt P47895); test: qHTS for Inhibitors of the Aldehyde Dehydrogenase Family (ALDH1A3) Primary screen (AID 2061315)
# [7] = molecular target: Retinaldehyde dehydrogenase 3 (Homo sapiens) (UniProt P47895); test: qHTS for Inhibitors of the Aldehyde Dehydrogenase Family (ALDH1A3) Validation screen (AID 2061312); note: potency is the fitted concentration of half-maximal effect; nearly all actives have a fitted effect of over 45% in size
# [8] = qHTS for Inhibitors of the Aldehyde Dehydrogenase Family (ALDH1A2, ALDH1A3, ALDH2, ALDH3A1) (AID 2061307); note: nearly all actives have a fitted effect of over 50% in size; for potency: test system not described further here; potency is the fitted concentration of half-maximal effect
smiles,measurement,setting,value
Cc1cccc(-c2ccc(C=O)cc2)c1,Potency,[1],12.6 µM (active)
same,Potency,[2],0.047 µM (active)
same,Potency,[3],39.8 µM (active)
same,Potency,[4],9.37 µM (active)
COc1ccccc1Nc1cc2ccccc2c(=O)[nH]1,Potency,[1],inactive
same,Potency,[2],0.318 µM (active)
same,Potency,[3],inactive
COc1cccc(N2CCN(c3nc(C(=O)NCc4cccc(C)c4)cs3)CC2)c1,Potency,[1],inactive
same,Potency,[2],inactive
same,Potency,[3],inactive
Cn1nnnc1Sc1ncnc2scc(-c3ccc([N+](=O)[O-])cc3)c12,Potency,[1],inactive
same,Potency,[5],inactive
same,Potency,[6],inactive
O=C(Nc1ccc(N2CCOCC2)c(F)c1)Nc1nnc(-c2ccncc2)s1,Potency,[1],inactive
same,Potency,[5],inactive
same,Potency,[6],inactive
NCCCNc1ncnc2ccc(-c3ccc4c(c3)OCO4)cc12,Potency,[1],inactive
same,Potency,[5],inactive
same,Potency,[4],11.3 µM (active)
CCOC(=O)c1ccc(N2CCN(c3cccc(Cl)c3)CC2)c(NC(=O)Nc2ccc(Cl)cc2)c1,Potency,[1],inactive
same,Potency,[2],inactive
same,Potency,[3],inactive
same,Potency,[4],inactive
CCN(CC)c1nc2ccccc2nc1C(=O)Nc1ccc(C(C)=O)cc1,Potency,[1],inactive
same,Potency,[2],inactive
same,Potency,[3],inactive
same,Potency,[4],inactive
O=c1[nH]c2ccc(NCc3ccc(-c4ccc(F)cc4)o3)cc2[nH]1,Potency,[1],0.914 µM (active)
same,Potency,[2],inactive
same,Potency,[3],inactive
CCOc1ccc(NC(=O)N2CCN(c3ccc(Cl)c(Cl)c3)CC2)cc1,Potency,[1],inactive
same,Potency,[2],inactive
same,Potency,[3],inactive
same,Potency,[4],inactive
COc1cccc(-c2cccc(C(=O)N3CCN(C(=O)Nc4ccccc4)CC3)c2)c1,Potency,[1],inactive
same,Potency,[2],inactive
same,Potency,[3],inactive
N#Cc1nc(NCC(F)F)nc(Nc2cc(F)cc(F)c2)n1,Potency,[1],inactive
same,Potency,[5],inactive
same,Potency,[6],inactive
same,Potency,[4],inactive
O=S(=O)(Nc1ccc(O)c(NS(=O)(=O)c2ccccc2)c1)c1ccccc1,Potency,[1],inactive
same,Potency,[5],inactive
same,Potency,[6],inactive
same,Potency,[4],2.83 µM (active)
Cc1cc(C)nc(NC(=C(C#N)C#N)N2CCN(c3cccc(C(F)(F)F)c3)CC2)c1,Potency,[1],14.2 µM (active)
same,Potency,[5],inactive
same,Potency,[6],inactive
CCc1cc(N2CCOC(c3ccc4cc(OC)ccc4c3)C2)nc(C)n1 (stereo unspecified),Potency,[1],inactive
same,Potency,[2],inactive
same,Potency,[3],inactive
same,Potency,[4],inactive
Cc1ccc(NC(=O)c2cc(-c3ccc(Br)s3)nc3ccccc23)cc1F,Potency,[1],inactive
same,Potency,[2],inactive
same,Potency,[3],inactive
same,Potency,[4],inactive
Cc1ccc(-n2nc(C)c3c(C(=O)Nc4ccc(Br)c(C)c4)cc(C)nc32)cc1,Potency,[1],inactive
same,Potency,[2],inactive
same,Potency,[3],inactive
CN(c1ccccc1)c1ccc(CNc2nn3c(=O)c4ccccc4nc3s2)cc1,Potency,[1],11.2 µM (active)
same,Potency,[2],12.6 µM (active)
same,Potency,[3],inactive
same,Potency,[6],inactive
same,Potency,[4],8.96 µM (active)
Cc1ccc(NC(=O)N2CCN(c3ccc(Cl)c(Cl)c3)CC2)cc1,Potency,[1],inactive
same,Potency,[2],inactive
same,Potency,[3],inactive
same,Potency,[4],inactive
CC1(C)CCC(C)(C)c2cc3c(cc21)Sc1ccccc1N=C3c1ccc(C(=O)O)cc1,Potency,[1],inactive
same,Potency,[2],inactive
same,Potency,[7],6.31 µM (active)
same,Potency,[3],inactive
same,Potency,[6],inactive
COc1ccc(Cn2c(=O)[nH]c3cc(C(=O)N4CCN(c5ccccc5)CC4)ccc3c2=O)cc1,Potency,[1],inactive
same,Potency,[2],inactive
same,Potency,[3],inactive
same,Potency,[4],inactive
O=C(Nc1cccc(-c2nn3c(=O)cc(N4CCNCC4)nc3s2)c1)c1ccncc1,Potency,[1],7.08 µM (active)
same,Potency,[2],28.2 µM (active)
same,Potency,[3],14.1 µM (active)
same,Potency,[6],inactive
same,Potency,[4],3.18 µM (active)
CCOc1ccc(CCNC(=O)c2ccc(N3N=C(C)CC3=O)cc2)cc1OCC,Potency,[1],1.26 µM (active)
same,Potency,[2],0.1 µM (active)
same,Potency,[3],0.896 µM (active)
same,Potency,[6],inactive
same,Potency,[4],0.896 µM (active)
COc1ccc(CNC(=O)c2cc3c(=O)n(Cc4ccc(OC)cc4)ccc3nc2C)cc1,Potency,[1],inactive
same,Potency,[2],inactive
same,Potency,[3],inactive
same,Potency,[4],inactive
O=C(CN1CCCN(S(=O)(=O)c2ccc(Br)cc2)CC1)Nc1cccc(C(F)(F)F)c1,Potency,[1],1.15 µM (active)
same,Potency,[2],6.47 µM (active)
same,Potency,[3],25.1 µM (active)
same,Potency,[4],1.45 µM (active)
COc1ccc(NC(c2nnc(-c3ccccc3)o2)c2ccccc2F)cc1Cl (stereo unspecified),Potency,[1],inactive
same,Potency,[2],inactive
same,Potency,[3],inactive
same,Potency,[4],inactive
O=C(Nc1ccc([S+](=O)([O-])Nc2nccs2)cc1)c1ccccn1,Potency,[1],inactive
same,Potency,[5],inactive
same,Potency,[6],inactive
same,Potency,[4],inactive
Cc1nc(CNc2ncnc3ccc(-c4ccoc4C)cc23)cs1,Potency,[1],inactive
same,Potency,[5],inactive
same,Potency,[6],inactive
COc1ccc(CN(Cc2ccccc2)C(=O)c2ccccc2N)cc1COc1ccc(NC(C)=O)cc1,Potency,[1],inactive
same,Potency,[5],inactive
same,Potency,[6],inactive
CCOC(=O)Cn1c(=O)oc2cc(S(=O)(=O)N3CCN(c4ccc(C(C)=O)cc4)CC3)ccc21,Potency,[1],7.08 µM (active)
same,Potency,[2],0.355 µM (active)
same,Potency,[3],inactive
CC(=O)Nc1sc2c(c1-c1nc3ccccc3s1)CN(C1COC1)C2,Potency,[1],12.7 µM (active)
same,Potency,[2],8.96 µM (active)
same,Potency,[3],8.96 µM (active)
same,Potency,[6],inactive
same,Potency,[4],2.52 µM (active)
O=C(NCc1ccc(F)cc1)c1ccc2nnc(-c3cccc(C(F)(F)F)c3)n2c1,Potency,[1],inactive
same,Potency,[2],inactive
same,Potency,[3],inactive
same,Potency,[4],inactive
COc1ccc(N2CCN(C(=S)Nc3cc(C)ccn3)CC2)cc1,Potency,[1],10.1 µM (active)
same,Potency,[2],22.5 µM (active)
same,Potency,[3],12.7 µM (active)
same,Potency,[4],3.18 µM (active)
CC(C)Sc1ncc(Cl)c(C(=O)Nc2nc3ccc(S(C)(=O)=O)cc3s2)n1,Potency,[1],inactive
same,Potency,[2],inactive
same,Potency,[3],inactive
same,Potency,[4],inactive
CC(C)c1ccc(S(=O)(=O)c2cnc(SCC(=O)Nc3ccc4c(c3)OCCO4)[nH]c2=O)cc1,Potency,[1],inactive
same,Potency,[2],inactive
same,Potency,[3],10.1 µM (active)
same,Potency,[6],inactive
O=C(Nc1ccc2c(c1)OCO2)Nc1nnc(-c2ccncc2)s1,Potency,[1],inactive
same,Potency,[5],inactive
same,Potency,[6],inactive
same,Potency,[4],inactive
Cc1noc2c(NCCc3ccccn3)cc(-c3ccccn3)nc12,Potency,[1],inactive
same,Potency,[2],14.1 µM (active)
O=C(Nc1cccc(C(F)(F)F)c1)c1cc(-c2ccc(Cl)cc2)on1,Potency,[1],inactive
same,Potency,[2],inactive
same,Potency,[3],inactive
CCn1cc2nc(SCc3ccc(F)cc3)n(CCc3ccccc3)c(=O)c2n1,Potency,[1],14.1 µM (active)
same,Potency,[2],0.562 µM (active)
same,Potency,[3],7.94 µM (active)
same,Potency,[4],inactive
COc1ccc(-c2ccc(CNc3ccc4[nH]c(=O)[nH]c4c3)o2)cc1Cl,Potency,[1],1.82 µM (active)
same,Potency,[4],7.26 µM (active)
COc1cc(F)ccc1-c1ccnc2nc(Cc3ccc(F)cc3)nn12,Potency,[1],inactive
same,Potency,[4],inactive
O=C(Nc1nnc(Cc2ccccc2)s1)c1ccc(F)c(F)c1,Potency,[8],inactive
CN(C)Cn1c(O)c(N=NC(=O)c2cccnc2)c2ccccc21,Potency,[8],inactive
CCOc1c(Cl)cc(CNc2ccc3[nH]c(=O)[nH]c3c2)cc1OC,Potency,[8],inactive
CCS(=O)(=O)c1nc(-c2ccc(Cl)cc2)cc(C(F)(F)F)n1,Potency,[8],4.47 µM (active)
Cc1cc(SCc2sc(-c3ccc(F)cc3)nc2C)ccc1OCC(=O)O,Potency,[8],inactive
CC(C)(C)OC(=O)NC1CCN(c2nc(Br)cs2)CC1,Potency,[8],inactive
Cc1ccc(NS(=O)(=O)c2cc(N[C@@H](C)CO)cc3c2NC(=O)CC3)cc1C,Potency,[8],inactive
Cc1ccc(N(C)S(=O)(=O)c2ccc(-c3cnc(C4CC4)o3)cc2)cc1,Potency,[8],inactive
COc1ccc(-c2cc(C(=O)Nc3ccc(C(N)=O)cc3F)sc2C)cc1,Potency,[8],inactive
NC(=O)c1cccc2c1CCCN2C(=O)c1csc(-c2ccc(Cl)cc2)n1,Potency,[8],inactive
CC(=O)Nc1cccc(C(=O)Nc2nc(-c3ccc4c(c3)CCC(=O)N4)cs2)c1,Potency,[8],inactive
COc1ccccc1C(=O)Nc1nnc(SCc2cc(=O)c3ccccc3[nH]2)s1,Potency,[8],3.98 µM (active)
COC(=O)c1ccc2c(c1)CCN2C(=O)c1cnn(-c2ccccc2)c1,Potency,[8],inactive
O=S(=O)(c1ccccc1)N1CCC(N(CCc2ccccc2)Cc2ccccc2)CC1,Potency,[8],0.708 µM (active)
N#CCc1c(Cc2ccc(S(N)(=O)=O)cc2)c(-c2ccccc2)nn1-c1nc(C(=O)O)cs1,Potency,[8],inactive
O=C(c1cc(-c2ccccc2Cl)nc2ccccc12)N1CCN(c2ccccc2O)CC1,Potency,[8],inactive
O=C(c1cccs1)c1no[n+]([O-])c1C(=O)c1cccs1,Potency,[8],1.59 µM (active)
O=C(Nc1cccc(C(F)(F)F)c1)c1ccccc1NCc1ccccc1,Potency,[8],inactive
O=C(Nc1ccnc(Cc2ccccc2)c1)c1ccc(-c2cccc([N+](=O)[O-])c2)o1,Potency,[8],2.01 µM (active)
O=C(Nc1ccn[nH]1)c1ccn(-c2cccc(F)c2)n1,Potency,[8],inactive
CCOC(=O)OC(C)OC(=O)c1csc(-n2[nH]c(-c3ccc(F)c(F)c3)cc2=O)n1 (stereo unspecified),Potency,[8],inactive
NCC(=O)Nc1ccc2c(c1)Oc1cc(NC(=O)CN)ccc1C21OC(=O)c2ccccc21,Potency,[8],inactive
Cc1cccc2c1NC(=O)C2(O)CC(=O)c1ccco1 (stereo unspecified),Potency,[8],0.565 µM (active)
Cc1oc(-c2ccc(C(F)(F)F)cc2)nc1COc1cccc2cc(NS(=O)(=O)C(F)(F)F)ccc12,Potency,[8],12.7 µM (active)
COc1ccc(-n2cc(-c3ccc4c(c3)OCO4)n(CC(=O)Nc3cccc(C)c3)c2=O)cc1,Potency,[8],inactive
O=C(O)c1cccc(COc2cccc([N+](=O)[O-])c2)c1,Potency,[8],0.269 µM (active)
COc1cccc(Nc2nc(C)c(C(=O)Nc3ccccc3)s2)c1,Potency,[8],inactive
O=C(O)c1csc(-n2[nH]c(-c3c(F)cccc3F)cc2=O)n1,Potency,[8],inactive
Cc1ccc(CNS(=O)(=O)c2ccc3c(c2)CN(C(=O)c2cccnc2)CC3)o1,Potency,[8],inactive
O=C(Nc1ccc(S(=O)(=O)N2CCOC(c3ccccc3)C2)cc1)c1ccc(CN2CCc3ccccc3C2)cc1 (stereo unspecified),Potency,[8],inactive
CC(Sc1nc2c(cnn2C2COC2)c(=O)n1-c1ccccc1)c1ccccc1 (stereo unspecified),Potency,[8],inactive
Cc1nc(-c2ccc(Cl)s2)sc1C(=O)Nc1ccc(C(N)=O)c(F)c1,Potency,[8],inactive
OCCNc1nc(Nc2ccccc2O)nc(N2CCCC2)n1,Potency,[8],inactive
O=C(Nc1nc2ccc(Cl)cc2s1)c1cc(=O)c2ccccc2o1,Potency,[8],inactive
N#Cc1ccc(NC(=O)Cc2csc3nc(-c4ccccc4)cn23)cc1,Potency,[8],18.2 µM (active)
COc1ccc(-n2c(CSCc3ccccc3)c(C(C)=O)c3cc(O)ccc32)cc1,Potency,[8],inactive
